Among the data in PubChem BioAssay (NCI) are growth values, retold here.

The panel holds about 83,000 compounds, 20% with a hit somewhere; the sample as a whole holds those more often.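 How to read the values: 0–100, growth inhibition (40 = 60% inhibited); 0, no net growth; -100 to 0, cell death (-40 = 40% of starting cells died; -100 = all dead).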 A number with no mark means an inactive call. Active and inactive are the calls of the source. Rule for the calls: active = growth percent below 10; inactive = the rest.

Some test systems named below: NCI-H23 lung; NCI-H226 lung; NCI-H322M lung; HOP-62 NSCLC; NCI-H460 lung; HOP-92 NSCLC; NCI-H522 lung; A549/ATCC NSCLC; 786-0 renal; COLO 205 colon.
Holding throughout (experiment): NCI-60 one-dose screen, 48 h (100 = growth as untreated, 0 = no growth, -100 = all killed)
What all share (conditions): 10 µM unless noted

Regarding `N=C(N)c1ccc(-c2ccc(-c3ccc(Cl)cc3)s2)nc1`, the growth with NCI-H23 lung is 62.8%; with NCI-H226 lung, 84.5%; with NCI-H322M lung it was -30.3% (active); in the assay with HOP-62 NSCLC, 36%; in the assay on NCI-H460 lung, -90.2% (active); in the assay on HOP-92 NSCLC, 65.1%. Also, the growth with NCI-H522 lung was -52.5% (active); with A549/ATCC NSCLC, -30.8% (active); in the assay with 786-0 renal it was 71.3%; in the assay with COLO 205 colon, -71.8% (active).

With `Cc1nc2sc(C(=O)Nc3cccc(Cl)c3C)c(N)c2cc1C(=O)c1ccccc1`, the growth is 34.4% with NCI-H23 lung; 5.27% (active) in the assay on NCI-H226 lung; 49.8% in the assay on NCI-H322M lung; 21.2% in the assay on HOP-62 NSCLC; 7.35% (active) in the assay on NCI-H460 lung; 41.6% in the assay on HOP-92 NSCLC. Besides, the growth in the assay on NCI-H522 lung is 5.64% (active); with A549/ATCC NSCLC, 19.9%; in the assay with 786-0 renal it was 32.8%; with COLO 205 colon, -36% (active).

As for `COCCn1c(-c2csc(-c3cn(C)c4ccc(OC)cc34)n2)cc2cccnc21`, the growth with NCI-H23 lung is 63.8%; in the assay on NCI-H226 lung, 81.3%; in the assay on NCI-H322M lung, 82.4%; in the assay with HOP-62 NSCLC, 60.9%; in the assay with NCI-H460 lung it was 21.7%; in the assay with HOP-92 NSCLC, 67.5%. Besides, the growth with NCI-H522 lung was -24.5% (active); with A549/ATCC NSCLC it was 48%; in the assay with 786-0 renal it was 30.9%; in the assay with COLO 205 colon, 37.5%.

As for `COc1ccc(/C=C2\C(=O)N=C3N2NC(c2cc(Br)ccc2O)C=C(C)N3c2ccccc2)cc1` (stereo not given), the growth with NCI-H23 lung was 94.7%; in the assay with NCI-H226 lung, 85.1%; with NCI-H322M lung, 97.3%; in the assay on HOP-62 NSCLC, 108%; in the assay on NCI-H460 lung, 104%; with HOP-92 NSCLC, 93.6%. Moreover, the growth is 95.1% in the assay on NCI-H522 lung, 96% in the assay with A549/ATCC NSCLC, 101% in the assay on 786-0 renal and 115% in the assay with COLO 205 colon.

As to `OB(O)c1cccc(-c2nc3ccc4[nH]ncc4c3c3c2CCCC3)c1`, the growth was 73% in the assay on NCI-H23 lung; 81.6% in the assay on NCI-H226 lung; 45% in the assay on NCI-H322M lung; 42.3% in the assay on HOP-62 NSCLC; 32.6% in the assay on NCI-H460 lung; 47.6% with HOP-92 NSCLC. For the same compound, the growth with NCI-H522 lung was 62.9%; in the assay with A549/ATCC NSCLC, 41.8%; with 786-0 renal it was 41.4%; in the assay on COLO 205 colon, 41.7%.

For `Cc1cc(N)c2cc(NC(=O)/C=C\c3ccccc3Cl)ccc2n1`, the growth in the assay with NCI-H23 lung was -85.4% (active); in the assay with NCI-H226 lung, -70.7% (active); with NCI-H322M lung, -83.3% (active); in the assay on HOP-62 NSCLC, -71.5% (active); in the assay on NCI-H460 lung, -78.3% (active); in the assay on HOP-92 NSCLC, -69.5% (active). The growth in the assay on NCI-H522 lung was -70.7% (active); with A549/ATCC NSCLC, -43.5% (active); in the assay on 786-0 renal it was -81.3% (active); with COLO 205 colon, -65.9% (active).

As for `O=C(O)c1[nH]c(=O)[nH]c(=O)c1[N+](=O)[O-]`, the growth in the assay on NCI-H23 lung was 109%; in the assay with NCI-H226 lung it was 108%; in the assay on NCI-H322M lung it was 119%; in the assay on HOP-62 NSCLC it was 104%; in the assay on NCI-H460 lung it was 115%; in the assay on HOP-92 NSCLC it was 88%. Besides, the growth with NCI-H522 lung was 138%; with A549/ATCC NSCLC it was 106%; with 786-0 renal, 106%; in the assay with COLO 205 colon, 112%.

For the compound `O=C1c2ccc3c4ccc5c6c(ccc(c7ccc(c2c37)C(=O)N1CCC[P+](c1ccccc1)(c1ccccc1)c1ccccc1)c64)C(=O)N(CCC[P+](c1ccccc1)(c1ccccc1)c1ccccc1)C5=O`, the growth in the assay with NCI-H23 lung is 28.1%; in the assay on NCI-H226 lung, 105%; in the assay on NCI-H322M lung, 84.2%; in the assay on HOP-62 NSCLC it was 60.3%; in the assay with NCI-H460 lung it was 28%; in the assay with HOP-92 NSCLC, 77.3%. In addition, the growth was 67.6% in the assay with NCI-H522 lung, 43.8% with A549/ATCC NSCLC, 91.2% in the assay with 786-0 renal and 15.5% with COLO 205 colon.

Consider `O=C(Nc1nn(-c2ccc(Cl)cc2Cl)nc1-c1ccccc1)c1ccccc1`, for which the growth in the assay with NCI-H23 lung is 97.2%; in the assay with NCI-H226 lung it was 98.6%; with NCI-H322M lung, 99.2%; with HOP-62 NSCLC it was 77.3%; in the assay with NCI-H460 lung, 107%; in the assay with HOP-92 NSCLC it was 86.9%. Also, the growth with NCI-H522 lung was 87.2%; in the assay on A549/ATCC NSCLC it was 94.7%; in the assay with 786-0 renal, 94.3%; with COLO 205 colon, 99.3%.

Take `CS(=O)(=O)Nc1cc(-c2ccc3ncnc(Nc4c(Cl)ccc5c4OCO5)c3c2)cnc1Cl`: the growth in the assay with NCI-H23 lung was 0.217% (active); in the assay with NCI-H226 lung, 12.7%; in the assay on NCI-H322M lung, -39% (active); in the assay with HOP-62 NSCLC, 9.21% (active); with NCI-H460 lung, 7.13% (active); with HOP-92 NSCLC, -10.5% (active). In addition, the growth in the assay with NCI-H522 lung is -13.8% (active); in the assay with A549/ATCC NSCLC it was -13.7% (active); in the assay with 786-0 renal, 0.785% (active); in the assay on COLO 205 colon, -45% (active).

On to `Cc1c(-n2nnc(-c3nc4ccccc4s3)c2N)c(=O)n(-c2ccccc2)n1C`, for which the growth was 93.3% with NCI-H23 lung; 91.4% in the assay on NCI-H226 lung; 100% in the assay on NCI-H322M lung; 103% in the assay with HOP-62 NSCLC; 103% with NCI-H460 lung; 104% with HOP-92 NSCLC. Further, the growth in the assay with NCI-H522 lung is 90.6%; with A549/ATCC NSCLC it was 105%; with 786-0 renal, 107%; in the assay on COLO 205 colon, 104%.

For `O=C(O)CNC1=C(Cl)C(=O)c2ccccc2C1=O`, the growth in the assay on NCI-H23 lung was 88%; in the assay with NCI-H226 lung it was 109%; in the assay with NCI-H322M lung it was 103%; in the assay with HOP-62 NSCLC, 95.4%; with NCI-H460 lung, 102%; in the assay with HOP-92 NSCLC, 74.1%. The growth with NCI-H522 lung is 78.8%; in the assay with A549/ATCC NSCLC, 96.6%; in the assay with 786-0 renal, 101%; in the assay on COLO 205 colon, 113%.
